Each structure is given as a SMILES string. ± gives the uncertainty stated by the source. Whole data set: some 9,900 compounds, median “viability index relative to DMSO control” near 1, cut for the lowest 2% near 0.85. For the sample, the lowest values were picked, then their nearest neighbours and some compounds at random.

In this assay the test system is Plasmodium falciparum NF54 stage V gametocytes. Put plainly: viability index relative to DMSO control (fraction); higher = less gametocyte killing. Conditions: 2.5 µM, incubation time: 72 h. Summed up:
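P. falciparum NF54 stage V gametocytes (serum-free medium, 0.75% gametocytemia, 1.25% hematocrit) were exposed to compound at 2.5 µM for 72 hr at 37°C under low oxygen, then stained with MitoTracker Red CMXRos and saponin for one to two hours. Red particles of 20–70 µm2 in one field per well were counted, and the viability index is that count scaled to the plate mean of solvent-only wells.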

Where [1] appears, read: library set: Broad Institute DOS.
[2] abbreviates: library set: Broad Institute Blood Stage.

Compound `C[C@H]1CN([C@@H](C)CO)C(=O)c2c(c3ccccc3n2C)-c2ccccc2CO[C@H]1CN(C)C` registered a viability index under setting [1] of 1.04 ± 0.052.
Still for that read-out and setting: with `C[C@H](CO)N1C[C@H](C)[C@H](CN(C)C(=O)NC2CCCCC2)Oc2ccc(N(C)C)cc2CC1=O` the figure was 1.13 ± 0.1; with `COc1cccc(S(=O)(=O)N(C)C[C@@H]2OCc3ccccc3-c3c(n(C)c4ccccc34)C(=O)N([C@@H](C)CO)C[C@H]2C)c1`, 0.977 ± 0.016; with `COCc1cn(CC[C@@H]2CC[C@H](NC(=O)Nc3c(C)noc3C)[C@@H](CO)O2)nn1`, 1.07 ± 0.097.
Under setting [1], `C[C@@H]1CN([C@@H](C)CO)C(=O)c2cc(/C=C/c3ccccc3)cnc2O[C@@H]1CN(C)S(=O)(=O)c1ccccc1F` returned a viability index of 1.02 ± 0.059.
As for `COc1ccc(S(=O)(=O)N(C)C[C@H]2OCCCC[C@H](C)Oc3ccc(NC(=O)Cc4ccccc4)cc3C(=O)N([C@H](C)CO)C[C@@H]2C)cc1`, the viability index under setting [1] was found to be 0.994 ± 0.022.
Same read-out and setting: with `Cc1ccccc1S(=O)(=O)N1C[C@@H]2N[C@H](C1)[C@H]2c1ccc(/C=C/c2ccccc2)cc1` the figure was 1 ± 0.048; with `COc1ccc2c3c([nH]c2c1)[C@H](CO)N(C[C@]31CCN(CC1)C(=O)Nc1ccccc1)S(C)(=O)=O`, 0.121 ± 0.0032; with `C[C@@H]1CN([C@@H](C)CO)C(=O)c2cc(NC(=O)Nc3ccccc3)ccc2O[C@H]1CN(C)Cc1ccccc1`, 0.979 ± 0.015.
As to `O=C(C[C@@H]1CC[C@@H](NS(=O)(=O)c2ccc(F)cc2)[C@H](CO)O1)N1CCN(c2ccccc2)CC1`, the viability index under setting [1] came out at 1.05 ± 0.087.
Under setting [1], `COc1ccc(S(=O)(=O)N(C)C[C@H]2OCCCC[C@H](C)Oc3ccc(NC(=O)Cc4ccccc4)cc3C(=O)N([C@@H](C)CO)C[C@H]2C)cc1` showed a viability index of 0.791 ± 0.031.
The compound `CC(C)(C)[S@](=O)N1Cc2cc(C(=O)N3CCOCC3)nc(-c3cccc(-c4ccccc4F)c3)c2[C@@H]1CCO` returned a viability index under setting [1] of 1.07 ± 0.044.
Under setting [1], `Cc1ccc(S(=O)(=O)N2CC[C@@H]3[C@H](CO)Nc4ccc(-c5cccc(C(=O)N(C)C)c5)cc4[C@@H]32)cc1` showed a viability index of 0.77 ± 0.034.
Turning to `C[C@H](CO)N1C[C@H](C)[C@@H](CN(C)S(=O)(=O)c2cn(C)cn2)Oc2cc(C#Cc3cccc(F)c3)ccc2S1(=O)=O`, the viability index under setting [1] was determined as 1.05 ± 0.09.
In turn, `COc1ccc2c3c([C@H](CO)N(Cc4ccccc4Cl)C[C@]33CN(C3)C(=O)CN(C)C)n(C)c2c1` registered a viability index under setting [1] of 0.782 ± 0.042.
In turn, `Cc1ccc(S(=O)(=O)N[C@H]2CC[C@@H](CC(=O)NCc3ccncn3)O[C@@H]2CO)cc1` yielded a viability index under setting [1] of 1.01 ± 0.11.
In turn, `CCS(=O)(=O)N1CC[C@@]2(CC1)CN([C@H](CO)c1[nH]c3cc(OC)ccc3c21)S(=O)(=O)c1ccc(C)cc1` came in with a viability index under setting [1] of 1 ± 0.046.
For `O=C(C[C@H]1CC[C@H](NC(=O)C2CC2)[C@H](CO)O1)Nc1ccccc1`, the viability index under setting [1] came to 0.992 ± 0.033.
Consider `O=C(C[C@H]1CC[C@@H]2[C@H](COC[C@@H](O)CN2CCc2ccccc2)O1)NCCCN1CCOCC1`, for which the viability index under setting [1] amounted to 1.07 ± 0.054.
The compound `COc1cccc(S(=O)(=O)N2CCCCN3[C@H](C2)[C@H](c2ccc(C#CCC(C)C)cc2)[C@@H]3CO)c1` yielded a viability index under setting [1] of 0.9833 ± 0.0041.
The compound `CN1CCN(C(=O)c2cc3c(c(-c4cccc(C5=CCCC5)c4)n2)[C@@H](CCO)N([S@](=O)C(C)(C)C)C3)CC1` registered a viability index under setting [1] of 0.991 ± 0.024.
Compound `C[C@H](CO)N1C[C@H](C)[C@@H](CN(C)Cc2ccc3cccnc3c2)OCc2cnnn2CCCC1=O` returned a viability index under setting [1] of 1.07 ± 0.014.
For `COc1ccc(S(=O)(=O)Nc2ccc3c(c2)CC(=O)N([C@H](C)CO)C[C@H](C)[C@@H](CN(C)Cc2ccc(C(=O)Nc4ccccc4N)cc2)O3)cc1`, the viability index under setting [1] is 1 ± 0.027.
Under setting [1], `CC(C)(C)[S@@](=O)N1Cc2cc(C(=O)NCCc3ccncc3)nc(-c3cccc(-c4cccc(C#N)c4)c3)c2[C@H]1CCO` came in with a viability index of 1.06 ± 0.084.
Under setting [1], `COc1ccccc1-c1ccc2c(c1)[C@H]1[C@H](CCN1S(=O)(=O)c1ccc(C)cc1)[C@@H](CO)N2` came in with a viability index of 0.811 ± 0.098.
As for `COc1cccc(-c2ccc([C@@H]3[C@@H]4CN(S(=O)(=O)Cc5ccccc5)C[C@H]3N4)cc2)c1`, under setting [1], the viability index came out at 0.808 ± 0.031.
For the compound `C[C@@H]1CN([C@@H](C)CO)C(=O)c2c(c3ccccc3n2C)-c2ccccc2CO[C@H]1CN(C)S(=O)(=O)c1ccc([N+](=O)[O-])cc1`, the viability index under setting [1] amounted to 0.93 ± 0.086.
Compound `COC(=O)C[C@@H]1C[C@@H]2c3cc(NC(=O)c4ccc5c(c4)OCO5)ccc3O[C@@H]2[C@H](CO)O1` had a viability index under setting [1] of 0.991 ± 0.033.
Under setting [1], `C[C@@H]1CN([C@@H](C)CO)C(=O)c2cccc(NC(=O)NC3CCCCC3)c2O[C@@H]1CN(C)Cc1ccc(C(F)(F)F)cc1` registered a viability index of 0.813 ± 0.08.
On the same count and under the same terms, with `N#Cc1cccc(-c2ccc([C@@H]3[C@@H]4CN(C(=O)c5ccc6c(c5)OCO6)C[C@H]3N4)cc2)c1` the figure was 0.896 ± 0.077; with `CCC(=O)N1CC(=O)N2[C@H](CO)[C@H](c3ccc(C#CCC(C)C)cc3)[C@H]2C1`, 0.956 ± 0.046.
`Cc1ccccc1-c1ccc([C@@H]2[C@@H]3CN(Cc4cocn4)C[C@H]2N3)cc1` had a viability index under setting [1] of 0.949 ± 0.05.
In turn, `CCS(=O)(=O)Nc1ccc2c(c1)C(=O)N(C)[C@H]1CC[C@H](CC(=O)NCCCN3CCOCC3)O[C@@H]1CO2` displayed a viability index under setting [1] of 1.03 ± 0.07.
On to `COc1ccc2c3c([C@@H](CO)N(Cc4ccncc4)C[C@]33CN(C3)C(=O)Nc3cccc(F)c3)n(C)c2c1`, for which the viability index under setting [1] turned out to be 1 ± 0.16.
Still for that read-out and setting: with `C[C@H](CO)N1C[C@H](C)[C@H](CN(C)C(=O)Nc2ccccc2C(F)(F)F)OCc2cnnn2CCCC1=O` the figure was 1.03 ± 0.014.
On the same count and under the same terms, for `N#C[C@H]1[C@H](c2ccc(-c3cncnc3)cc2)[C@@H](CO)N1C(=O)Cc1ccccc1` the value was 1.06 ± 0.1; for `OC[C@@H]1[C@H](c2ccc(C3=CCCC3)cc2)[C@H]2CN(Cc3ccncc3)CCCCN12`, 1.05 ± 0.068; for `Cc1cccc(-c2ccc([C@@H]3[C@@H]4CN(C(=O)c5ccncc5)C[C@H]3N4)cc2)c1`, 1.09 ± 0.12.
Under setting [1], `C[C@@H]1CN([C@@H](C)CO)C(=O)c2ccccc2-c2ccccc2CO[C@@H]1CN(C)C(=O)[C@@H]1CCCN1C` displayed a viability index of 0.936 ± 0.093.
In turn, `COCC(=O)Nc1ccc2c(c1)C(=O)N(C)[C@@H]1CC[C@H](CC(=O)N3CCc4ccccc4C3)O[C@@H]1CO2` came in with a viability index under setting [1] of 1.0023 ± 0.00098.
For the compound `COc1ccc2c3c([C@@H](CO)N(C[C@]33CCN(CC4CCOCC4)CC3)C(=O)NC(C)C)n(C)c2c1`, under setting [1], the viability index is 0.97 ± 0.013.
The compound `Cc1cccc(-c2ccc([C@H]3[C@H]4CN(S(=O)(=O)c5ccccc5F)CCCCN4[C@H]3CO)cc2)c1` gave a viability index under setting [1] of 0.973 ± 0.094.
In turn, `COc1ccc2c3c([C@@H](CO)NC[C@]33CN(CC4CCOCC4)C3)n(C)c2c1` showed a viability index under setting [1] of 1.07 ± 0.029.
Compound `C[C@@H]1CN([C@@H](C)CO)C(=O)c2cc(NC(=O)C3CCCCC3)ccc2O[C@@H](C)CCCCO[C@@H]1CN(C)C(=O)CCC(F)(F)F` returned a viability index under setting [1] of 1.05 ± 0.025.
Compound `COc1ccc(CN2C[C@]3(CN(C3)S(=O)(=O)c3ccc(C)cc3)c3c([nH]c4cc(OC)ccc34)[C@H]2CO)cc1` registered a viability index under setting [1] of 0.793 ± 0.014.
For the compound `O=C(Nc1ccc(C(F)(F)F)cc1)N[C@@H]1C=C[C@@H](CC(=O)N2CCCCC2)O[C@H]1CO`, under setting [1], the viability index was 1.111 ± 0.008.
Regarding `C[C@H](CO)N1C[C@H](C)[C@@H](CN(C)C(=O)Nc2ccc(C(F)(F)F)cc2)Oc2ccc(NS(=O)(=O)c3ccc(Cl)cc3)cc2CC1=O`, under setting [1], the viability index came out at 0.917 ± 0.088.
Turning to `C[C@H]1CN([C@@H](C)CO)C(=O)c2cc(C#Cc3ccccc3)cnc2O[C@H]1CN(C)C(=O)c1ccccc1`, the viability index under setting [1] was 0.572 ± 0.14.
On the same count and under the same terms, for `CC(C)CC#Cc1ccc([C@@H]2[C@@H](CO)N3CCCCN(C(=O)Nc4ccccc4)C[C@H]23)cc1` the value was 0.844 ± 0.032; for `O=C(C1CCOCC1)N1CC(=O)N2[C@H](C1)[C@H](c1ccc(C#CC3CCCCC3)cc1)[C@@H]2CO`, 1.03 ± 0.018; for `C/C=C/c1ccc([C@H]2[C@@H](CO)N3CCCCN(S(=O)(=O)c4ccc(OC)cc4)C[C@@H]23)cc1`, 0.972 ± 0.078.
`C[C@@H]1CN([C@@H](C)CO)C(=O)c2cccc(NC(=O)C3CCOCC3)c2O[C@H]1CN(C)C(=O)Nc1cccc2ccccc12` gave a viability index under setting [1] of 0.966 ± 0.063.
Compound `O=C(C[C@@H]1CC[C@H](NC(=O)C2CC2)[C@H](CO)O1)Nc1ccccc1` gave a viability index under setting [1] of 0.916 ± 0.036.
`O=C(Cc1cccnc1)N1CC(=O)N2[C@H](CO)[C@@H](c3ccc(C#CC4CCCCC4)cc3)[C@H]2C1`: the viability index under setting [1] is 1.04 ± 0.06.
Still for that read-out and setting: for `C/C=C/c1ccc([C@H]2[C@@H](CO)N(S(C)(=O)=O)[C@@H]2CN(C(C)=O)C(C)C)cc1` the value was 0.957 ± 0.06.
`C/C=C/c1ccc([C@H]2[C@@H](CO)N(C(=O)NC3CCCCC3)[C@H]2C#N)cc1`: the viability index under setting [1] turned out to be 1.11 ± 0.16.
Under setting [1], `COc1ccc(S(=O)(=O)N(C)C[C@@H]2Oc3c(NC(=O)c4nc5ccccc5s4)cccc3C(=O)N([C@@H](C)CO)C[C@H]2C)cc1` displayed a viability index of 0.979 ± 0.043.
In turn, `O=C(Nc1ccc2c(c1)[C@@H]1C[C@H](CC(=O)N3CCc4ccccc4C3)O[C@@H](CO)[C@@H]1O2)c1ccc2c(c1)OCO2` gave a viability index under setting [1] of 0.991 ± 0.038.
As for `C[C@@H]1CN([C@H](C)CO)C(=O)c2cc(NC(=O)CCC(F)(F)F)ccc2O[C@@H](C)CCCCO[C@H]1CN(C)C(=O)Nc1cccc2ccccc12`, under setting [1], the viability index came to 1.08 ± 0.036.
In the case of `O=C(Cc1ccccc1)N1CC(=O)N2[C@H](CO)[C@H](c3ccc(C#Cc4ccccc4)cc3)[C@H]2C1`, the viability index under setting [2] came to 0.728 ± 0.097.
`COc1ccc2c3c([C@@H](CO)N(C[C@]33CN(C3)C(=O)Cc3ccncc3)C(=O)Nc3ccc(F)cc3)n(C)c2c1` registered a viability index under setting [1] of 0.974 ± 0.085.
As to `Cc1noc(C)c1S(=O)(=O)Nc1ccc2c(c1)C(=O)N([C@@H](C)CO)C[C@H](C)[C@H](CN(C)Cc1ccc(C(=O)O)cc1)OCCCC[C@H](C)O2`, under setting [1], the viability index was 1.14 ± 0.051.
In the case of `CC(C)NC(=O)Nc1cccc2c1O[C@H](CN(C)C(=O)Nc1ccccc1)[C@H](C)CN([C@H](C)CO)C2=O`, the viability index under setting [1] turned out to be 1.03 ± 0.09.
`C[C@H](CO)N1C[C@H](C)[C@@H](CN(C)C(=O)C2CCCCC2)Oc2ncc(/C=C/c3ccccc3)cc2C1=O` showed a viability index under setting [2] of 0.735 ± 0.028.
Compound `COc1ccc2c3c([nH]c2c1)[C@@H](CO)N(Cc1nccs1)C[C@]31CN(Cc2ccncc2)C1` had a viability index under setting [1] of 1.02 ± 0.079.
Under setting [2], `C[C@@H]1CN([C@@H](C)CO)C(=O)c2cccc(NC(=O)c3ccc(-c4nccs4)cc3)c2O[C@@H]1CN(C)C(=O)Nc1cccc2ccccc12` showed a viability index of 0.784 ± 0.023.
With `O=C(CN1CCOCC1)N1CC(=O)N2[C@H](C1)[C@H](c1ccc(C3=CCCCC3)cc1)[C@@H]2CO`, the viability index under setting [1] was 1.02 ± 0.035.

Values taken from the supplement of paper PMC4723716.
